A selection: hits, their analogues and other compounds. The true share with any hit is near 4.7%.
Efflux pump mplx = blocks antifungal efflux pumps in multiplex yeast assay. 0.44% of 330,000 active. S. cerevisiae Candida pump triplex, Nile Red efflux. inhibition, % at 10 µM;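 active = plate passing quality check with inhibition over a set limit, or well fluorescence over plate mean plus 4 SD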;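 note: Nile Red retained in pooled yeast measured as flow cytometry median fluorescence; 0% = buffer negative control and 100% = Enniatin B positive control; higher means more Nile Red kept so more efflux inhibition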
MLLE-PAM2 inh = inhibitors of microRNA-mediated deadenylation, human PABP1 MLLE binding | AID 588489 | 0.36% of 360,000 active | GST-MLLE / FITC-PAM2 fluorescence polarization | P11940 | inhibition, % at 20 µM; in the data active = inhibition above about 35%, passing the limit was not always enough;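 note: plate controls were DMSO wells with GST-MLLE for no effect and wells lacking GST-MLLE protein for full effect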
SUMO HTRF inh = inhibitors of human SUMOylation (UBC9); P63279; HTRF SUMOylation assay, SAE1/SAE2 + UBC9, in vitro; inhibition, % at 35 µM; 0.36% of 290,000 active; in the data active = inhibition above about 50%, passing the limit was not always enough; inconclusive = no clear call, values can overlap the other calls
Target sequence (P63279 whole entry, looked up): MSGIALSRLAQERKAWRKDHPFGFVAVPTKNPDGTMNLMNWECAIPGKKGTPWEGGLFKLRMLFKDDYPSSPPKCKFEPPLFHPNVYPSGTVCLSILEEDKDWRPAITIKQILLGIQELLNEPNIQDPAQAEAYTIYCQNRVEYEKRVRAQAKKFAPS
PABP polyA inh = blocks human PABP binding to poly(A) RNA; P11940; fluorescence polarization; inhibition, % at 35 µM; 1% of 290,000 active; AID 2014;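 note: calls also rest on retests at 20 µM and on dose response follow-up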
ALR H2O2 inh = blocks human ALR sulfhydryl oxidase activity; 3.8% of 290,000 active; inhibition, % (test concentration not listed); purified ALR, DTT oxidation, H2O2 HRP-luminol luminescence;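 active = mean replicate inhibition above about 79%, with every replicate also reaching it, limit read from the data; inconclusive = only one of the two criteria met; inactive = mean below limit and not every replicate reaching it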
eIF4H FP inh = inhibitors of RNA binding by human eIF4H | Q15056 | eIF4H fluorescence polarization binding assay | inhibition, % at 35 µM | 0.94% of 290,000 active | AID 2012;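 note: calls also rest on retests at 20 µM and on dose response follow-up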
An asterisk follows results filed as active; ? = inconclusive; / = no result given. Unless noted, the rule behind the calls is not given here.

SMILES	Efflux pump mplx	MLLE-PAM2 inh	SUMO HTRF inh	PABP polyA inh	ALR H2O2 inh	eIF4H FP inh
COc1ccc(/C=N/NC(=O)C(=O)N2CCCCCC2)cc1O	0	-12	2	4	83*	5
CN(C)c1ccc(N/C(=N\S(=O)(=O)c2cccs2)c2ccccc2)cc1	0	8	-19	-6	99*	6
CCN(CCCNC(=O)CNC(=O)Cn1cnc2ccccc2c1=O)c1ccccc1	0	-1	8	-9	98*	-7
COc1ccc(Oc2coc3c(CN(C)C)c(O)ccc3c2=O)cc1	0	13	33	-9	/	-6
C#CCOC(=O)c1ccccc1C(=O)OCC#C	0	4	25	-9	-2	2
CC1(OC(=O)c2cccs2)C(=O)C=C2C=C3CCCN3C=C2C1=O (stereo not given)	0	0	56	84*	/	95*
N[C@@H](Cc1cc(I)c(Oc2ccc(O)c(I)c2)c(I)c1)C(=O)O	0	-91	10	-1	39	39
Cc1ccc(NC(=O)CSc2ccc3c(c2)OCCO3)nc1	0	30	/	/	98*	/
Cc1ccc(/C=C2/Sc3ccc(C(=O)N4CCN(C)CC4)cc3NC2=O)cc1	0	46*	-4	42*	6	88
CCOc1ccccc1CNC(=O)c1cc2occc2n1C	0	2	6	83*	40	?
Cc1csc(NC(=O)CSc2sc3c(O)cc(=O)[nH]c3c2C#N)n1	0	-6	17	41*	99*	64*
CN(C)c1ccc2nc3ccc(=O)cc-3sc2c1	/	-12	/	/	/	/
COC(=O)C1NC(=O)N2C(C(=O)OC)C(C)(C)S[C@H]12 (stereo not given in full)	/	1	/	/	-2	/
CCOC(=O)C1CCN(C(=O)CCCn2nc(CC)n3c(cc4occc43)c2=O)CC1	0	-1	-5	13	5	3
CC(=O)c1c(C)cc(C)c(CSc2nc(C)cc(=O)[nH]2)c1C	0	44*	20	-8	52	-13
O=C(CSc1nc2ccc([N+](=O)[O-])cc2s1)c1ccc2ccccc2c1	/	-117	20	1	/	-5
Cc1cnc(SCCc2ccncc2)nc1C	0	/	-9	14	99*	5
COc1ccc(Cl)cc1NC(=O)c1nnn(CC(=O)Nc2ccc3c(c2)OCO3)c1N	0	-13	32	3	-8	3
CC(C)c1ccc(NC2CCCN(C(=O)c3cnn(C(C)C)c3)C2)cc1 (stereo not given)	-1	-7	-3	5	/	7
O=C(N/N=C/c1ccco1)c1cccc(N2CCCC2=O)c1	0	-17	44	-2	-1	91*
COc1ccc(OCC(=O)Nc2cc(S(=O)(=O)N3CCCC3)ccc2Cl)cc1	/	-2	/	/	/	/
CC1(Cc2cc(Cl)ccc2C(F)(F)F)C(=O)Nc2cc(C(F)(F)F)ccc21 (stereo not given)	/	-6	/	/	/	/
COC(=O)c1ccccc1NC(=O)[C@@H]1CCC(=O)N1C1OC(=O)c2c1ccc(OC)c2OC (stereo not given in full)	0	-5	17	70	/	33
Cn1c(-c2ccc(F)cc2)cnc1NCc1cccc([N+](=O)[O-])c1	0	0	-4	4	19	2
Cc1cc(C(=O)N2CCCC(Nc3ccc(F)cc3)C2)c(C)o1 (stereo not given)	0	9	17	-12	?	0
SMILES	Efflux pump mplx	MLLE-PAM2 inh	SUMO HTRF inh	PABP polyA inh	ALR H2O2 inh	eIF4H FP inh
COC(=O)Cc1[nH]n(-c2nc3ccccc3s2)c(=O)c1C(C)=Nc1ccc(C)cc1	0	-1	14	-5	98*	-2
O=C(COC(=O)C1CCN(S(=O)(=O)c2cc([N+](=O)[O-])ccc2Cl)CC1)Nc1ncc(Cl)cc1Cl	0	-12	-8	39*	/	70*
CCC1CCCCN1CCCNC(=O)c1ccc2c(c1)N(Cc1ccc(F)cc1)C(=O)c1ccccc1S2=O (stereo not given)	0	-17	14	7	-3	-3
COc1ccc(OC)c(NC(=O)C2(C)CCN2CCOc2ccccc2)c1 (stereo not given)	/	9	/	/	/	/
NC(=O)CSc1nc2ccccc2c(=O)n1-c1ccccc1	0	-3	-15	-3	-4	-5
CCCCn1c(NC(=O)c2ccccc2)c(C#N)c2nc3ccccc3nc21	/	-81	98*	11	/	-12
Oc1ccc(Br)cc1-c1cc(-c2ccco2)[nH]n1	0	2	-10	-1	92*	-6
O=[N+]([O-])c1ccc(O)c(C=NNc2ccc(S(=O)(=O)O)cc2)c1	/	10	/	/	/	/
CC(=O)c1c(NC(=O)c2ccccc2)[nH]c(-c2ccccc2)nc1=S	0	39*	4	-5	0	0
